Experimental findings from PMC4336329 (PLoS ONE, 2015) are described below.

About 14,000 (4.5%) of roughly 310,000 compounds showed an effect of 50% or more. Effects have a minus sign here. The list comes from a sample in which strong results are over-represented; it also holds similar structures and randomly drawn compounds.
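Further: peak tail current of the secondary pulse compared with the same well before compound.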

Sequence of human ether-à-go-go-related gene (hERG) potassium channel (Q12809 whole entry, looked up): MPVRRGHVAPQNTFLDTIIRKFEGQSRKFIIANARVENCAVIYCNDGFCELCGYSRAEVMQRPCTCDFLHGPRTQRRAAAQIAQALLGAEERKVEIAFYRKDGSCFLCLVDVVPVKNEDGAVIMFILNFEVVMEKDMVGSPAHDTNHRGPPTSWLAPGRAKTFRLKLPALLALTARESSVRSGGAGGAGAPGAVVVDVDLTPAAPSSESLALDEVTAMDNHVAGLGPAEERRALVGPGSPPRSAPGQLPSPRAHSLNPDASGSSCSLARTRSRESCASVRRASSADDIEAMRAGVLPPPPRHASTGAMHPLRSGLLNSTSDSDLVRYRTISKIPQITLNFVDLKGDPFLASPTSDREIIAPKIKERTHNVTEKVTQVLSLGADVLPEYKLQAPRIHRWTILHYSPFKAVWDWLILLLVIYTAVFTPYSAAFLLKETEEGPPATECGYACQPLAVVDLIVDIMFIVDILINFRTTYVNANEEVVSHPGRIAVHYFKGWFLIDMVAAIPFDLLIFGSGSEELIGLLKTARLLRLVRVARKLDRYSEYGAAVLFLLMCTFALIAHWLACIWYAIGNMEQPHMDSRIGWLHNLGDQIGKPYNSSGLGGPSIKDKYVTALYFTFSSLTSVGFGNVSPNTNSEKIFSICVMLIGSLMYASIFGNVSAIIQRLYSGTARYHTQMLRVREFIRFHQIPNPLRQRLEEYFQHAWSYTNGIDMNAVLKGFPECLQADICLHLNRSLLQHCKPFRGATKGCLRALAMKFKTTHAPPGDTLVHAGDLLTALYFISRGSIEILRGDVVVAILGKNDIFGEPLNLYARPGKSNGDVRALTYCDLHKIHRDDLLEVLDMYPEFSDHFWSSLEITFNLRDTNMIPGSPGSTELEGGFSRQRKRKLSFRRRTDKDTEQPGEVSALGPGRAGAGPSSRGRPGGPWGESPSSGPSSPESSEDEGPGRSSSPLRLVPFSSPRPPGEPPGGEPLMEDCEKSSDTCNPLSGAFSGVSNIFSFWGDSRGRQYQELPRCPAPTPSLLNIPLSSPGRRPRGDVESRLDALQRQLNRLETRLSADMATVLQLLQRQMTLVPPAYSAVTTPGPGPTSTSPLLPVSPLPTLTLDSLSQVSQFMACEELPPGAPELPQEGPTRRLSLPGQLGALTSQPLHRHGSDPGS

This assay concerns the target human ether-à-go-go-related gene (hERG) potassium channel (human, UniProt Q12809). As to the kind of experiment: primary screen, population patch clamp on CHO cells stably expressing hERG; higher = less effect of the substance.
In the case of `COc1cccc(C(=O)N2CCN(C(=O)COc3ccc4ccccc4c3)CC2)c1`, the “hERG current change (%, negative = inhibition) at 10uM” value is given as -47.4%.

In the case of `COc1ccc(CNCC(O)(c2ccccc2)c2ccc(F)cc2)cc1` (centres unmarked), the “hERG current change (%, negative = inhibition) at 10uM” value is -73.3%.

As to `O=S(=O)(Cc1ccccc1)N1CCC(N2CCN(c3ccccc3)CC2)CC1`, the “hERG current change (%, negative = inhibition) at 10uM” value is given as -22.7%.

In the case of `O=C(c1cc([N+](=O)[O-])ccc1Cl)N1CCN(c2ccc(F)cc2)CC1`, the “hERG current change (%, negative = inhibition) at 10uM” value is on record as -27.9%.

As to `COC(=O)CSc1nc(C2CC2)nc2ccccc12`, the “hERG current change (%, negative = inhibition) at 10uM” value is recorded as -11.5%.

Take `Cc1ccc(-c2nc(N)sc2CC(=O)OCC(=O)N2C(C)CCCC2C)cc1` (centres unmarked): the “hERG current change (%, negative = inhibition) at 10uM” value was determined as -7.22%.

Regarding `CN(C)/C=C/C(=O)c1ccc(C(F)(F)F)cc1F`, the “hERG current change (%, negative = inhibition) at 10uM” value was 15.3%.

For the compound `Cc1ccc(NC2CCCN(C(=O)c3ccoc3C)C2)cc1C` (centres unmarked), the “hERG current change (%, negative = inhibition) at 10uM” value is on record as -1.68%.

For `COc1cc([N+](=O)[O-])ccc1NC(=O)CN(C)C`, the “hERG current change (%, negative = inhibition) at 10uM” value came out at -15.9%.

Take `O=C1CCCc2c1cc(C(=O)NCCCN1CCOCC1)c(=O)n2-c1ccc(Cl)cc1`: the “hERG current change (%, negative = inhibition) at 10uM” value is reported as 1.59%.

Regarding `CCN1CCN(CCc2nc3cc([N+](=O)[O-])ccc3n2C)CC1`, the “hERG current change (%, negative = inhibition) at 10uM” value is recorded as -16.9%.

In the case of `O=C(c1ccccc1F)N1CCN(Cc2nc3sc4c(c3c(=O)[nH]2)CCCC4)CC1`, the “hERG current change (%, negative = inhibition) at 10uM” value is listed as -81.6%.

Regarding `O=C1/C(=C\c2ccsc2)NC(=S)N1c1ccccc1`, the “hERG current change (%, negative = inhibition) at 10uM” value is listed as 15.4%.

On to `COc1ccccc1N1CCN(CCN(C(=O)c2ccc(F)cc2)c2ccccn2)CC1.Cl`, for which the “hERG current change (%, negative = inhibition) at 10uM” value is reported as -78.8%.

For the compound `CC(C)NC(=S)N(CCc1ccncc1)C(C)C`, the “hERG current change (%, negative = inhibition) at 10uM” value is 17.3%.

With `CCN(CC1CCCN(CCc2cccc(F)c2)C1)C(=O)c1cc(C)oc1C` (centres unmarked), the “hERG current change (%, negative = inhibition) at 10uM” value was -66.8%.

With `O=C(c1ccc(S(=O)(=O)NCc2ccco2)cc1)N1CCN(Cc2ccc3c(c2)OCO3)CC1`, the “hERG current change (%, negative = inhibition) at 10uM” value was -32.5%.

Consider `COc1cccc(NC(=S)N(CCCN2CCCC2)Cc2ccco2)c1`, for which the “hERG current change (%, negative = inhibition) at 10uM” value was -46.3%.

Take `Cc1cc(O)cc(C)c1Cl`: the “hERG current change (%, negative = inhibition) at 10uM” value is reported as -2.78%.

As to `COc1ccc(C(=O)NC2CCN(C(=S)Nc3ccccc3)CC2)cc1`, the “hERG current change (%, negative = inhibition) at 10uM” value is reported as 12.7%.

For `O=C(/C=C/Nc1ccc(S(=O)(=O)Nc2ncccn2)cc1)c1ccc2ccccc2c1`, the “hERG current change (%, negative = inhibition) at 10uM” value is on record as 3.84%.

Take `CCN(CC)S(=O)(=O)c1ccc(C(=O)OCC(=O)Nc2sc3c(c2C#N)CCCCC3)cc1`: the “hERG current change (%, negative = inhibition) at 10uM” value is given as 8.12%.

Turning to `COc1cc2[nH]c(C(=O)N3CCN(c4ccc(F)cc4)CC3)cc2c(OC)c1OC`, the “hERG current change (%, negative = inhibition) at 10uM” value is listed as 17.9%.
